Reference: PubChem BioAssay (NCI)
Compounds without any hit were thinned out: in the full panel of roughly 79,000, 15% have a hit. Activity calls are given as the source filed them. Rule as the data show it: active = growth inhibition above about 70%; inactive = the rest.

Key:
[1] = NCI Yeast Anticancer Drug Screen. Data for the rad52 strain (AID 147);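 also: 0% = growth of vehicle-treated control cultures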; conditions: S. cerevisiae rad52 mutant growth inhibition, hits give high values
Summary of the method: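 Growth of repair-deficient yeast cells was compared between compound-treated and vehicle-treated cultures to give percent inhibition.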

[2] = NCI Yeast Anticancer Drug Screen. Data for the wt1 strain (AID 149);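 also: 0% = growth of vehicle-treated wt1 cultures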; conditions: S. cerevisiae wt1 strain (SPY 50644) growth inhibition, hits give high values
Summary of the method: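 Each compound is tested on wt1 yeast and the loss of growth versus vehicle gives the inhibition value.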

[3] = NCI Yeast Anticancer Drug Screen. Data for the rad50EPP+ strain (AID 151);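 also: 0% = growth of vehicle-treated control cultures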; conditions: S. cerevisiae rad50 mutant strain, hits give high values
Summary of the method: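 Measured: growth inhibition of rad50EPP+ yeast. Reference: vehicle-treated controls. Screen uses strains with defined genetic alterations in DNA damage repair or cell cycle control.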

[4] = NCI Yeast Anticancer Drug Screen. Data for the mgt1 strain (AID 153); conditions: S. cerevisiae mgt1 mutant growth inhibition, hits give high values
Summary of the method: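 Compounds were applied to mgt1 mutant yeast, and growth was then compared against vehicle-treated control cultures to give percent inhibition.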

[5] = NCI Yeast Anticancer Drug Screen. Data for the rad50 strain (AID 155);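 also: 0% = growth of vehicle-only cultures of the same strain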; conditions: S. cerevisiae rad50 strain growth inhibition, hits give high values
Summary of the method: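 Vehicle-treated cultures provide the reference for the growth inhibition reported for compound-exposed, repair-deficient yeast.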

[6] = NCI Yeast Anticancer Drug Screen. Data for the mec2-1 strain (AID 157); conditions: S. cerevisiae mec2-1 strain, hits give high values
Summary of the method: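 Compounds were applied to mec2-1 yeast cells. Their growth was then compared with that of vehicle-treated cultures to give growth inhibition.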

[7] = NCI Yeast Anticancer Drug Screen. Data for the rad14 strain (AID 159);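 also: 0% = growth of vehicle-treated control cultures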; conditions: S. cerevisiae rad14 strain growth inhibition, hits give high values
Summary of the method: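 Inhibition of growth is reported for a repair-deficient yeast mutant following compound treatment, calculated relative to cultures that received vehicle.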

[8] = NCI Yeast Anticancer Drug Screen. Data for the sgs1 mgt1 strain (AID 161);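 also: 0% = growth of cultures given vehicle only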; conditions: S. cerevisiae sgs1 mgt1 strain, hits give high values
Summary of the method: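 Growth of a repair-deficient yeast mutant was monitored after compound treatment and expressed as inhibition relative to vehicle-treated cultures.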

[9] = NCI Yeast Anticancer Drug Screen. Data for the CLN2oe strain (AID 163);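 also: 0% = growth of vehicle-only control cultures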; conditions: S. cerevisiae CLN2oe strain, hits give high values
Summary of the method: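 Cells of an engineered yeast line with disturbed cell-cycle regulation are treated with compound. Inhibition of growth is then calculated relative to the vehicle-treated reference.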

[10] = NCI Yeast Anticancer Drug Screen. Data for the cln2 rad14 strain (AID 165);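 also: 0% = growth equal to vehicle treated cultures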; conditions: S. cerevisiae cln2 rad14 strain, hits give high values
Summary of the method: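 Strain: cln2 rad14 yeast, altered in cell cycle control and DNA damage repair. Read-out: growth inhibition vs vehicle.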

[11] = NCI Yeast Anticancer Drug Screen. Data for the bub3 strain (AID 167); conditions: S. cerevisiae bub3 mutant strain, hits give high values
Summary of the method: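 Mutant yeast screening strain plus compound; vehicle-treated cultures serve as the 0% inhibition reference.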

[12] = NCI Yeast Anticancer Drug Screen. Data for the wt2 strain (AID 169); conditions: S. cerevisiae wt2 strain growth inhibition, hits give high values
Summary of the method: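 Growth of compound-treated yeast is measured and expressed as inhibition relative to vehicle-only controls.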

[13] = NCI Yeast Anticancer Drug Screen. Data for the mlh1 strain (AID 171);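 also: 0% = growth of vehicle-treated control cultures of the same strain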; conditions: S. cerevisiae mlh1 strain growth inhibition, hits give high values
Summary of the method: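 Test agents were incubated with yeast bearing a defined DNA damage repair or cell cycle control alteration; values are growth inhibition normalised to vehicle-treated cultures.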

[14] = NCI Yeast Anticancer Drug Screen. Data for the sgs1 strain (AID 173);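 also: 0% = growth of vehicle-only control cultures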; conditions: S. cerevisiae sgs1 mutant, hits give high values
Summary of the method: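 Strain with an altered DNA repair or cell cycle pathway exposed to compound. Growth then measured. Value = inhibition versus vehicle control.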

[15] = NCI Yeast Anticancer Drug Screen. Data for the mlh1 rad18 strain (AID 175); conditions: S. cerevisiae mlh1 rad18 strain growth inhibition, hits give high values
Summary of the method: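 A repair-deficient yeast strain is exposed to test compound, and growth is scored relative to vehicle-treated controls.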

[16] = NCI Yeast Anticancer Drug Screen. Data for the rad18 strain (AID 177); conditions: S. cerevisiae rad18 mutant growth inhibition, hits give high values
Summary of the method: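 DNA-repair-defective yeast; compound treatment; growth inhibition scored against vehicle.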

[17] = at 5.0 µM (retest, dose inferred, filed as 0.5)
[18] = at 50.0 µM (retest, dose inferred, filed as 5.0)

Measured: growth inhibition

O=C(O)c1c2ccc(Cl)cc2nc2[nH]c(=O)[nH]c(=O)c12
inactive: [1]; at 1.2 µM -38% | [1]; at 3.7 µM -34% | [1]; at 11.0 µM -25% | [1]; at 33.0 µM -30% | [1]; at 100.0 µM -13% | [2]; at 1.2 µM -37% | [2]; at 3.7 µM -35% | [2]; at 11.0 µM -44% | [2]; at 33.0 µM -38% | [2]; at 100.0 µM -18% | [3]; at 1.2 µM -13% | [3]; at 3.7 µM -46% | [3]; at 11.0 µM -10% | [3]; at 33.0 µM 28% | [3]; at 100.0 µM 50% | [4]; at 1.2 µM -37% | [4]; at 3.7 µM -31% | [4]; at 11.0 µM -35% | [4]; at 33.0 µM -5% | [4]; at 100.0 µM 17% | [5]; at 1.2 µM -56% | [5]; at 3.7 µM -28% | [5]; [17] 47% | [5]; at 11.0 µM -32% | [5]; at 33.0 µM -23% | [5]; [18] 45% | [5]; at 50.0 µM 29.4% | [5]; at 100.0 µM 36% | [6]; at 1.2 µM -63% | [6]; at 3.7 µM -50% | [6]; [17] 47% | [6]; at 11.0 µM -37% | [6]; at 33.0 µM -43% | [6]; [18] 52% | [6]; at 50.0 µM 36.9% | [6]; at 100.0 µM -30% | [7]; at 1.2 µM -14% | [7]; at 3.7 µM -16% | [7]; at 11.0 µM -21% | [7]; at 33.0 µM -22% | [7]; at 100.0 µM 3% | [8]; [17] 13% | [8]; [18] 26% | [8]; at 50.0 µM 27.6% | [9]; at 1.2 µM -45% | [9]; at 3.7 µM -33% | [9]; at 11.0 µM -24% | [9]; at 33.0 µM -13% | [9]; at 100.0 µM -1% | [10]; [17] 64% | [10]; [18] 12% | [10]; at 50.0 µM 9.2% | [11]; at 1.2 µM -57% | [11]; at 3.7 µM -40% | [11]; [17] 36% | [11]; at 11.0 µM -29% | [11]; at 33.0 µM -5% | [11]; at 100.0 µM 50% | [12]; at 1.2 µM -30% | [12]; at 3.7 µM -33% | [12]; at 11.0 µM -25% | [12]; at 33.0 µM -23% | [12]; at 100.0 µM 4% | [13]; at 1.2 µM -29% | [13]; at 3.7 µM -24% | [13]; at 11.0 µM -29% | [13]; at 33.0 µM -11% | [13]; at 100.0 µM 30% | [14]; at 1.2 µM -39% | [14]; at 3.7 µM -31% | [14]; at 11.0 µM -26% | [14]; at 33.0 µM -10% | [14]; at 100.0 µM 1% | [15]; [17] 45% | [15]; [18] 54% | [15]; at 50.0 µM 31.7% | [16]; at 1.2 µM -21% | [16]; at 3.7 µM -17% | [16]; at 11.0 µM -9% | [16]; at 33.0 µM -1% | [16]; at 100.0 µM 7%
active: [11]; [18] 82% | [11]; at 50.0 µM 79.5%
